Measurements from publication PMC8384837, “Expanding the binding specificity for RNA recognition by a PUF domain”.
Where a chain is given by its changes, count along the chain named.

How the values were obtained:
Assay in all cases: yeast three-hybrid, YBZ-1, SC-Leu-His + 0.5 mM 3-AT, 4 days
Conditions in all cases: tags: N-Gal4 AD-HA kept; label: inside an RPR1-promoter hybrid RNA with tandem MS2 sites; ssRNA
PUM1 PUF domain R8-SFK = PUM1 PUF domain R8-SFK (Homo sapiens, UniProt Q14671 828-1176, N1122S;Y1123F;Q1126K)
Method in brief: (§1)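 Sequencing with Illumina followed PCR amplification of the repeat regions from transformants grown four days on SC-Leu (input) or SC-Leu-His + 0.5 mM 3-AT (selection). The transformants were strain YBZ-1 with a LexA–MS2 coat fusion and a HIS3 reporter, carrying Pumilio-1 PUF domain libraries and matching RNA elements. The interaction score is the log change in variant frequency from input to selection, computed in log2 with a pseudocount of 1 for absent variants.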

PUM1 PUF domain R6-SRR = biological target: T1, PUM1 PUF domain R6-SRR (Homo sapiens, UniProt Q14671 828-1176, N1043S;Y1044R;Q1047R)
T1 sequence: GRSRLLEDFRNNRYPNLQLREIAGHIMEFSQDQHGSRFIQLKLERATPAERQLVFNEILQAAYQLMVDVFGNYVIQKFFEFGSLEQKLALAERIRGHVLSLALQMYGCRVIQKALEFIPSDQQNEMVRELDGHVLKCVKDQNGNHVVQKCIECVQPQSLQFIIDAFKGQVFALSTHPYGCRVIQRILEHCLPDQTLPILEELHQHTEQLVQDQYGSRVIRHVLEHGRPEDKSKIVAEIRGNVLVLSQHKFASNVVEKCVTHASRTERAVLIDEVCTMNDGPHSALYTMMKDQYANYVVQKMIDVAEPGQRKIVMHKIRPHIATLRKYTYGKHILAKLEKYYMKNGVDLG
Method in brief: as §1

PUM1 PUF domain R5-SGR = PUM1 PUF domain R5-SGR (Homo sapiens, UniProt Q14671 828-1176, C1007S;R1008G;Q1011R)
Method in brief: as §1

PUM1 PUF domain R5-FRS = PUM1 PUF domain R5-FRS (Homo sapiens, UniProt Q14671 828-1176, C1007F;Q1011S)
Method in brief: as §1

PUM1 PUF domain R7-NPR = PUM1 PUF domain R7-NPR (Homo sapiens, UniProt Q14671 828-1176, S1079N;N1080P;E1083R)
Method in brief: as §1

PUM1 PUF domain R7-TTG = PUM1 PUF domain R7-TTG (Homo sapiens, UniProt Q14671 828-1176, S1079T;N1080T;E1083G)
Method in brief: as §1

PUM1 PUF domain R8-SRR = PUM1 PUF domain R8-SRR (Homo sapiens, UniProt Q14671 828-1176, N1122S;Y1123R;Q1126R)
Method in brief: as §1

PUM1 PUF domain R6-LFV = biological target: T2, PUM1 PUF domain R6-LFV (Homo sapiens, UniProt Q14671 828-1176, N1043L;Y1044F;Q1047V)
T2 sequence: T1 sequence with S216L, R217F, R220V
Method in brief: as §1

PUM1 PUF domain R6-AYG = biological target: T3, PUM1 PUF domain R6-AYG (Homo sapiens, UniProt Q14671 828-1176, N1043A;Q1047G)
T3 sequence: T1 sequence with S216A, R217Y, R220G
Method in brief: as §1

PUM1 PUF domain R5-WRD = PUM1 PUF domain R5-WRD (Homo sapiens, UniProt Q14671 828-1176, C1007W;Q1011D)
Method in brief: as §1

**Q.** Which binding signal (PUM1 PUF domain R8-SFK) does the source give for “GGCUAGAACUAGUGGAUCCCCCGGCGCCCGGCGGCUCGAGCCCGGGUAAGGGUAAAUAGUCUGCAUGCCGCCGGGCGCCAUGCCUGCAGGUCGACUCUAGAAAACAUG” here?
**A.** The binding signal was 2.09 log2 enrichment (interaction score).

**Q.** With “GGCUAGAACUAGUGGAUCCCCCGGCGCCCGGCGGCUCGAGCCCGGGUAAGUGCAAAUAGUCUGCAUGCCGCCGGGCGCCAUGCCUGCAGGUCGACUCUAGAAAACAUG” as the sequence, how does the binding signal (PUM1 PUF domain R6-SRR) read?
**A.** The binding signal was 3.26 log2 enrichment (interaction score).

**Q.** Which results are given for “GGCUAGAACUAGUGGAUCCCCCGGCGCCCGGCGGCUCGAGCCCGGGUAAGUGUCAAUAGUCUGCAUGCCGCCGGGCGCCAUGCCUGCAGGUCGACUCUAGAAAACAUG”?
**A.** binding signal (PUM1 PUF domain R5-SGR): 6.98 log2 enrichment (interaction score); binding signal (PUM1 PUF domain R5-FRS): 2.38 log2 enrichment (interaction score)

**Q.** Which binding signal (PUM1 PUF domain R7-NPR) does the source give for “GGCUAGAACUAGUGGAUCCCCCGGCGCCCGGCGGCUCGAGCCCGGGUAAGUCUAAAUAGUCUGCAUGCCGCCGGGCGCCAUGCCUGCAGGUCGACUCUAGAAAACAUG” here?
**A.** Its binding signal is 0.79 log2 enrichment (interaction score).

**Q.** Which binding signal (PUM1 PUF domain R7-NPR) does the source give for “GGCUAGAACUAGUGGAUCCCCCGGCGCCCGGCGGCUCGAGCCCGGGUAAGUUUAAAUAGUCUGCAUGCCGCCGGGCGCCAUGCCUGCAGGUCGACUCUAGAAAACAUG” here?
**A.** The binding signal was 5.02 log2 enrichment (interaction score).

**Q.** And the binding signal (PUM1 PUF domain R7-TTG)?
**A.** The binding signal was 3.76 log2 enrichment (interaction score).

**Q.** What does the source list for “GGCUAGAACUAGUGGAUCCCCCGGCGCCCGGCGGCUCGAGCCCGGGUAAGCGUAAAUAGUCUGCAUGCCGCCGGGCGCCAUGCCUGCAGGUCGACUCUAGAAAACAUG”?
**A.** binding signal (PUM1 PUF domain R8-SRR): 2.8 log2 enrichment (interaction score); binding signal (PUM1 PUF domain R8-SFK): 5.53 log2 enrichment (interaction score)

**Q.** “GGCUAGAACUAGUGGAUCCCCCGGCGCCCGGCGGCUCGAGCCCGGGUAAGUGAAAAUAGUCUGCAUGCCGCCGGGCGCCAUGCCUGCAGGUCGACUCUAGAAAACAUG” was tested. Which binding signal (PUM1 PUF domain R6-LFV) did it give?
**A.** Its binding signal is 5.6 log2 enrichment (interaction score).

**Q.** What about the binding signal (PUM1 PUF domain R6-AYG) of the same sequence?
**A.** Its binding signal is 2.71 log2 enrichment (interaction score).

**Q.** What does the source list for “GGCUAGAACUAGUGGAUCCCCCGGCGCCCGGCGGCUCGAGCCCGGGUAAGUGUUAAUAGUCUGCAUGCCGCCGGGCGCCAUGCCUGCAGGUCGACUCUAGAAAACAUG”?
**A.** binding signal (PUM1 PUF domain R5-SGR): 0.78 log2 enrichment (interaction score); binding signal (PUM1 PUF domain R5-FRS): 3.13 log2 enrichment (interaction score); binding signal (PUM1 PUF domain R5-WRD): 2.27 log2 enrichment (interaction score)

**Q.** Which binding signal (PUM1 PUF domain R5-SGR) does the source give for “GGCUAGAACUAGUGGAUCCCCCGGCGCCCGGCGGCUCGAGCCCGGGUAAGUGUAAAUAGUCUGCAUGCCGCCGGGCGCCAUGCCUGCAGGUCGACUCUAGAAAACAUG” here?
**A.** Its binding signal is 1.55 log2 enrichment (interaction score).

**Q.** What about the binding signal (PUM1 PUF domain R8-SRR) of the same sequence?
**A.** Its binding signal is 1.78 log2 enrichment (interaction score).

**Q.** And the binding signal (PUM1 PUF domain R6-SRR)?
**A.** Its binding signal is 3.04 log2 enrichment (interaction score).

**Q.** What about the binding signal (PUM1 PUF domain R5-FRS) of the same sequence?
**A.** Its binding signal is 0.74 log2 enrichment (interaction score).

**Q.** And the binding signal (PUM1 PUF domain R6-AYG)?
**A.** Its binding signal is 1.05 log2 enrichment (interaction score).

**Q.** And the binding signal (PUM1 PUF domain R8-SFK)?
**A.** The binding signal was 5.06 log2 enrichment (interaction score).
